# Data: PubChem BioAssay AID463173 (ICCB-Longwood Screening Facility, Harvard Medical School, 2010)
# The whole screen tested about 52,000 compounds, of which about 4,300 (8.3%) were called active. Many of the other results were omitted from the sample, so actives are more common in it than they were. Values without a mark were called inactive. Rule as the data show it: active = survival mostly below about 52% (no sharp cut-off); inactive = mostly above about 56%.
# Test system: DeltatarO mutant
# Assay: S. aureus survival, RN4220 and DeltatarO strains – OD600, teichoic acid synthesis inhibitors, primary screen (AID 463173)
# Conditions: S. aureus RN4220 wild type/DeltatarO growth, OD600, 18 h, active compounds read low, screened at 18.75 µg/mL (by protocol)
row,SMILES,survival
1,CC(C)(C)c1ccc(OCC(=O)N(Cc2ccco2)Cc2ccccc2F)cc1,78%
2,CC1CCCCN1C(=O)C1COc2ccccc2O1 (configuration not stated),65%
3,Cc1ccc(OCCSc2nc(-c3ccccc3C)nc3cc(=O)[nH]n23)cc1Cl,106%
4,CCOC(=O)c1c(S(=O)(=O)N2CCCC(C(=O)Nc3cc(C)ccn3)C2)c(C)n(C)c1C (configuration not stated),83%
5,Cc1nn(C(=O)c2ccc(Cl)cc2)c(C)c1S(=O)(=O)N1CCCCCC1,80%
6,Cc1cccc(/C=C(\C#N)c2nc3ccccc3c(=O)[nH]2)c1,91%
7,O=C(Nc1ccc(F)cc1)c1cccc(N2CCCS2(=O)=O)c1,70%
8,CCOc1ccc(NC(=O)C2CC(=O)NC(=Nc3ccc(Cl)c(Cl)c3)S2)cc1 (configuration not stated),72%
9,COC(=O)c1ccccc1NC(=O)CCc1c(C)nc2cc(-c3ccc(Cl)cc3)nn2c1C,41% (active)
10,COc1ccc(S(=O)(=O)c2cc3cc(OC)ccc3oc2=O)cc1,99%
11,COc1ccc(Cl)cc1NC(=O)CCn1c(=O)oc2ccccc21,40% (active)
12,CC(=O)c1c(C)oc2ccc(N(C(=O)Oc3ccccc3)S(=O)(=O)c3ccc(Cl)cc3)cc12,75%
13,COc1ccccc1C(=O)NCc1ccc2c(c1)CCN2C(=O)c1cccc(C)c1,77%
14,CCn1c(=O)n(CC)c2cc(N3CCCCC3)c(NC(=O)Nc3cc(C)cc(C)c3)cc21,100%
15,Cc1ccc(C)c(Cn2c(C3CC(=O)N(c4ccccc4C)C3)nc3ccccc32)c1 (configuration not stated),80%
16,Cc1nc2ccccn2c(=O)c1NC(=O)c1ccc(C(F)(F)F)cc1,0% (active)
17,Cc1[nH]c2ccccc2c1C1(O)C(=O)N(Cc2ccccc2Cl)c2ccccc21 (configuration not stated),51%
18,Cc1ccc(N2CCN(C(=O)c3ccc(Nc4nc5ccccc5n5nnnc45)cc3)CC2)c(C)c1,82%
19,COc1ccc(-c2cc(C)nc3c(-c4ccc(OC)c(OC)c4)c(C)nn23)cc1,63%
20,Cc1ccc(-c2nnc3ccccc3c2C(=O)Nc2ccc(C)c(F)c2)cc1,80%
21,CCOC(=O)c1ccc(NC(=O)C(Cc2ccccc2)NS(=O)(=O)c2ccc(Br)s2)cc1 (configuration not stated),90%
22,CC1CCc2c(sc3nnn(Cc4ccc(F)cc4)c(=O)c23)C1 (configuration not stated),-1% (active)
23,COc1cccc(-c2nnc(SCC(=O)NC3CCCCC3)o2)c1,73%
24,Cc1cc(C)c2c(n1)SCCN2C(=O)Nc1ccc(C(=O)Nc2cc(Cl)ccc2C)cc1,97%
25,Cc1oc(C)c2c(=O)cc(-c3ccc4c(c3)OCO4)cc(OC(=O)c3ccccc3Br)c12,106%
26,O=C1C2C3C=CC(C3)C2C(=O)N1CCN1CCN(S(=O)(=O)c2ccc(Br)cc2)CC1 (configuration not stated),60%
27,CC(=O)Nc1ccc(S(=O)(=O)NCC2CCC(C(=O)NCCN(CC(C)C)CC(C)C)CC2)cc1 (configuration not stated),61%
